Reference: PubChem BioAssay (EPA / NIEHS)
Active and inactive are the calls of the source. How the source made its calls: active means hit-call score of the fitted dose curve at least 0.9, where 1 is the maximum; inactive means score below 0.9.

How the values were obtained:
[1] = ATG_CRE_CIS: Attagene CIS-FACTORIAL HepG2 Assay for human cAMP Responsive Element (CRE) binding protein 3 (AID 2282926); conditions: HepG2 CRE cis-reporter, Attagene multiplexed mRNA; actives raise or lower the signal
In short: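 Cells carrying cis-regulated reporter constructs respond through their own endogenous factors. After 24 h treatment, RNA is reverse-transcribed, amplified, labelled and sized by capillary electrophoresis; up- and down-regulation are both scored against vehicle.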

[2] = molecular target: CCAAT/enhancer-binding protein beta (Homo sapiens) (UniProt P17676); assay: ATG_C_EBP_CIS: Attagene CIS-FACTORIAL HepG2 Assay for human CCAAT/Enhancer Binding Protein (C/EBP) beta (AID 2282927); conditions: HepG2 Attagene cis-factorial transcription factor reporter; actives raise or lower the signal
Sequence of CCAAT/enhancer-binding protein beta (Homo sapiens) (P17676 whole entry, looked up): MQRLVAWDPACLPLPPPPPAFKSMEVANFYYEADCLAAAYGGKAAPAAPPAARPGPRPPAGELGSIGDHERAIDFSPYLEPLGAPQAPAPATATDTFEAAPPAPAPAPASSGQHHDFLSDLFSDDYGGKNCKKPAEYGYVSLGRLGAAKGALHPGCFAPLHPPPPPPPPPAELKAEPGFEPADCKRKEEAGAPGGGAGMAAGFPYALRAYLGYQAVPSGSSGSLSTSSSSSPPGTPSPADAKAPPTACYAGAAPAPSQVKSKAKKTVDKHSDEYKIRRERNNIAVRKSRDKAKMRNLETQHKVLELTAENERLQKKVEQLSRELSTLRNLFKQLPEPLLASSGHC
In short: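 Endogenous transcription factor activity in human liver HepG2 cells is inferred from induction of a CEBPB-linked reporter mRNA. Exposure lasts 24 h; activity is fitted in both directions relative to DMSO.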

[3] = ATG_CMV_CIS: Attagene CIS-FACTORIAL HepG2 Assay for human CMV (Internal Marker) (AID 2282928); conditions: HepG2 CMV promoter reporter, transcription factor profiling; actives raise or lower the signal;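 further: endpoint acts as a background internal control marker rather than a target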
In short: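 Reporter transcripts from transfected HepG2 cells are isolated after 24 h of chemical dosing, reverse-transcribed and amplified. Fragments labeled with 6-FAM are cut with HpaI and quantified by capillary electrophoresis; DMSO defines baseline.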

[4] = ATG_DR4_LXR_CIS: Attagene CIS-FACTORIAL HepG2 Assay for human Liver X Receptor (LXR), DR4 submotif (AID 2282929); conditions: HepG2 Attagene DR4 cis-reporter, mRNA transcription; actives raise or lower the signal
In short: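 HepG2 cells transiently transfected with cis-promoter-driven multiplexed reporter units (DR4 element) were dosed for 24 h. Reporter mRNA was quantified by RT-PCR, fluorescent primer extension, HpaI digestion and capillary electrophoresis; bidirectional fitting versus DMSO baseline.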

[5] = molecular target: Aryl hydrocarbon receptor (Homo sapiens) (UniProt P35869); assay: ATG_Ahr_CIS: Attagene CIS-FACTORIAL HepG2 Assay for human Aryl Hydrocarbon Receptor (Ahr) (AID 2282930); conditions: HepG2 AhR cis-factorial reporter transcription; actives raise or lower the signal
Sequence of Aryl hydrocarbon receptor (Homo sapiens) (P35869 whole entry, looked up): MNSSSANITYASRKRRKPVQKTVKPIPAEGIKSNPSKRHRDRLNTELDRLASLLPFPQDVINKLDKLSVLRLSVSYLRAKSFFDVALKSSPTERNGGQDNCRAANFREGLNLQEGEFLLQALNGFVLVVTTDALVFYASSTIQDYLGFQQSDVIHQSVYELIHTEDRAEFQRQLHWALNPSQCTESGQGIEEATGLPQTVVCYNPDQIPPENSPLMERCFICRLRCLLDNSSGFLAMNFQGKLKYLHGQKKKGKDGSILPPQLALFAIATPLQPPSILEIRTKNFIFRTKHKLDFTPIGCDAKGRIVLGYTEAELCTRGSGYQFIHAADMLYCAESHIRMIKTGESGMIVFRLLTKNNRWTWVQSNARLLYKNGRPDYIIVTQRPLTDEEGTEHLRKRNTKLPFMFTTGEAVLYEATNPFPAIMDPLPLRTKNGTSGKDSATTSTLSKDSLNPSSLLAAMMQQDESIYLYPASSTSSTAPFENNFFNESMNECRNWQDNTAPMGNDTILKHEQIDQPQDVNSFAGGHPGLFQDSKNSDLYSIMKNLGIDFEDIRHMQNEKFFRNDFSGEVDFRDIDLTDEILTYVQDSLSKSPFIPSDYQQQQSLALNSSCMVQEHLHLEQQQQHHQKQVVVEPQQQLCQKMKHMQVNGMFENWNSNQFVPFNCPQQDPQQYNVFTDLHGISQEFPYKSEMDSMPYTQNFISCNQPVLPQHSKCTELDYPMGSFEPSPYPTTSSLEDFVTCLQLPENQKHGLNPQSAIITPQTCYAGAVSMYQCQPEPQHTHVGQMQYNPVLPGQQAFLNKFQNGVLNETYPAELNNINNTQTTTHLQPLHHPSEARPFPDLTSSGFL
In short: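 Transient MRTU transfection of HepG2 → 24 h compound exposure → total RNA, oligo(dT) RT → PCR, 6-FAM extension, HpaI cut → CE fluorescence. DMSO = baseline; bidirectional curve fit.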

[6] = ATG_AP_1_CIS: Attagene CIS-FACTORIAL HepG2 Assay for human Activator Protein 1 (AP-1) (AID 2282931); conditions: HepG2 Attagene cis-factorial AP-1 reporter mRNA; actives raise or lower the signal
In short: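 HepG2 cells transiently transfected with cis-element-driven multiplex reporter units; 24 h compound exposure. Reporter mRNA quantified by RT-PCR, FAM-labelled fragments resolved by capillary electrophoresis; bidirectional fit versus DMSO baseline.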

[7] = ATG_AP_2_CIS: Attagene CIS-FACTORIAL HepG2 Assay for human Activator Protein 2 (AP-2) (AID 2282932); conditions: HepG2 AP-2 cis-reporter, Attagene transcription factor profiling; actives raise or lower the signal
In short: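 Transiently transfected HepG2 cells are exposed to chemical for 24 h. Reporter transcripts are then measured as fluorescence following RT-PCR and capillary separation, and gain- or loss-of-signal is fitted relative to DMSO.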

[8] = ATG_BRE_CIS: Attagene CIS-FACTORIAL HepG2 Assay for human Bone Morphogenetic Protein (BMP) Response Element (BRE) (AID 2282933); conditions: HepG2 BMP response element reporter, Attagene transcription factor profiling; actives raise or lower the signal
In short: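 Endogenous transcription factor activity at a BMP response element was monitored in transfected HepG2 cells 24 h after dosing. Fluorescent RT-PCR products were resolved by capillary electrophoresis, and activity was fitted in both directions versus DMSO.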

[9] = molecular target: Transcription factor E2F1 (Homo sapiens) (UniProt Q01094); assay: ATG_E2F_CIS: Attagene CIS-FACTORIAL HepG2 Assay for human E2F Transcription Factor 1 (AID 2282935); conditions: HepG2 Attagene cis-reporter, E2F reporter RNA transcripts; actives raise or lower the signal
Sequence of Transcription factor E2F1 (Homo sapiens) (Q01094 whole entry, looked up): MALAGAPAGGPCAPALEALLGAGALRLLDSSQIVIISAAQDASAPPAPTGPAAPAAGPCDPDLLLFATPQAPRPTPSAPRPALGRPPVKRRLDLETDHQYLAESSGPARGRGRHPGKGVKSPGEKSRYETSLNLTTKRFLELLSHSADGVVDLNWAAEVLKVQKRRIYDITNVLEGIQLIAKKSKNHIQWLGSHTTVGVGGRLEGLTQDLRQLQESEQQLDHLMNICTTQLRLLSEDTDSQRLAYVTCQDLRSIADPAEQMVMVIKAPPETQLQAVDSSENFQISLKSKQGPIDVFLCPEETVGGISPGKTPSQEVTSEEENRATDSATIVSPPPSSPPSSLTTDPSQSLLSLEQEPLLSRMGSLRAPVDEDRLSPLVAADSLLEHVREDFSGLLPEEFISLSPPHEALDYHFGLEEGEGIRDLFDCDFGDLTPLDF
In short: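 Fluorescent RT-PCR products, digested with HpaI for 2 h at 37 C, are separated by capillary electrophoresis. Source RNA comes from transfected HepG2 cultures treated for 24 h.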

[10] = ATG_E_Box_CIS: Attagene CIS-FACTORIAL HepG2 Assay for human Enhancer Box (E-box) (AID 2282936); conditions: HepG2 E-box cis-reporter transcription, actives raise or lower the signal
In short: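 Fluorescent reporter fragments separated by capillary electrophoresis gave the signal; mRNA came from HepG2 cells transfected with cis-element reporters and treated 24 h. Curves fitted bidirectionally relative to DMSO controls.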

[11] = ATG_M_61_CIS: Attagene CIS-FACTORIAL HepG2 Assay for M61 Transcription Factor (Internal Marker) (AID 2282937); conditions: HepG2 Attagene CIS-FACTORIAL M61 internal marker reporter; actives raise or lower the signal
In short: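 HepG2 cells transiently transfected with cis-element-driven multiple reporter transcription units, dosed for 24 h. Reporter mRNA measured by RT-PCR, 6-FAM primer-extension labelling, HpaI digestion and capillary electrophoresis; bidirectional fit versus DMSO baseline.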

[12] = ATG_EGR_CIS: Attagene CIS-FACTORIAL HepG2 Assay for human Early Growth Response 1 (EGR1) (AID 2282938); conditions: HepG2 Attagene CIS-FACTORIAL EGR reporter mRNA; actives raise or lower the signal
In short: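 HepG2 cells transiently transfected with cis-promoter-driven multiplexed reporter transcription units; reporter mRNA measured 24 h after compound dosing by RT-PCR, 6-FAM primer extension, HpaI digestion and capillary electrophoresis. Bidirectional fit versus DMSO baseline.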

[13] = ATG_M_19_CIS: Attagene CIS-FACTORIAL HepG2 Assay for M19 Transcription Factor (Internal Marker) (AID 2282939); conditions: HepG2 Attagene CIS-FACTORIAL M19 internal marker reporter; actives raise or lower the signal
In short: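 Background-control endpoint from a multiplexed HepG2 reporter panel. Cells carrying cis-regulated reporter constructs are treated 24 h, then reporter transcripts are amplified, fluorescently labelled and sized by capillary electrophoresis. DMSO defines baseline.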

[14] = ATG_ERE_CIS: Attagene CIS-FACTORIAL HepG2 Assay for Estrogen Response Element (ERE) (AID 2282940); conditions: HepG2 ERE cis-reporter, Attagene RNA transcript; actives raise or lower the signal
In short: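 Cells used were human hepatoma HepG2, transfected with multiple reporter transcription units under cis-regulatory promoters. Reporter mRNA, read 24 h post-dosing via fluorescent RT-PCR products on capillary electrophoresis, was fitted bidirectionally relative to DMSO.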

[15] = ATG_Ets_CIS: Attagene CIS-FACTORIAL HepG2 Assay for human Erythroblast Transformation Specific (ETS) (AID 2282941); conditions: HepG2 ETS cis-reporter transcription, actives raise or lower the signal
In short: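 Bidirectional fit versus DMSO of reporter mRNA signal, detected by RT-PCR and capillary electrophoresis in HepG2 cells transiently transfected with cis-element reporters and dosed 24 h.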

[16] = ATG_FoxO_CIS: Attagene CIS-FACTORIAL HepG2 Assay for human Forkhead box O (FoxO) (AID 2282943); conditions: HepG2 Attagene cis-reporter, FoxO element, mRNA; actives raise or lower the signal
In short: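 HepG2, transient MRTU transfection (cis element, endogenous TFs). Dose 24 h. TriZol RNA → oligo(dT) RT → PCR → 6-FAM primer extension → HpaI cut → CE. Gain/loss vs DMSO.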

[17] = ATG_GATA_CIS: Attagene CIS-FACTORIAL HepG2 Assay for human GATA Binding Protein (AID 2282944); conditions: HepG2 GATA cis-element reporter, Attagene multiplex mRNA; actives raise or lower the signal
In short: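 Endogenous transcription factor activity was captured through cis-promoter-driven reporters in transfected HepG2 cells. After 24 h exposure, reporter transcripts were quantified by RT-PCR with fluorescent capillary electrophoresis, and responses fitted both directions against DMSO.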

[18] = ATG_GLI_CIS: Attagene CIS-FACTORIAL HepG2 Assay for human Zinc Finger Protein GLI1 (AID 2282945); conditions: HepG2, Attagene cis-factorial reporter mRNA, GLI element; actives raise or lower the signal
In short: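 Bidirectional curve fits relative to DMSO, using reporter mRNA levels from RT-PCR plus capillary electrophoresis. Cells were HepG2 transiently carrying cis-regulated reporter constructs, harvested 24 h after dosing.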

[19] = molecular target: Hepatocyte nuclear factor 3-beta (Homo sapiens) (UniProt Q9Y261); assay: ATG_FoxA2_CIS: Attagene CIS-FACTORIAL HepG2 Assay for human Forkhead box A2 (FOXA2) (AID 2282942); conditions: HepG2 cis-reporter transcription factor activity, 24 h; actives raise or lower the signal
Sequence of Hepatocyte nuclear factor 3-beta (Homo sapiens) (Q9Y261 whole entry, looked up): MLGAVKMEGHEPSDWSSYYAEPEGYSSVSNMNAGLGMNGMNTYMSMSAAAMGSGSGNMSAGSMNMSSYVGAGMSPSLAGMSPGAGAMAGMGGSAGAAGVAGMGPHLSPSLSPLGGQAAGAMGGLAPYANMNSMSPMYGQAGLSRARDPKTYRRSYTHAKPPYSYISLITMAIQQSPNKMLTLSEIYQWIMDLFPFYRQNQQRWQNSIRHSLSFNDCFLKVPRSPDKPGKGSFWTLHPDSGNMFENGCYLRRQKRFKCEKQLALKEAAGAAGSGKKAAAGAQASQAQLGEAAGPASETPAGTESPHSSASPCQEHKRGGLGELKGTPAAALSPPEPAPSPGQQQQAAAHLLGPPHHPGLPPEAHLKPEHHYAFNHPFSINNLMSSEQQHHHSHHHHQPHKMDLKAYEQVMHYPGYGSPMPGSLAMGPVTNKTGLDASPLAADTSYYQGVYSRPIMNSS
In short: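 HepG2 cells transiently transfected with multiple cis-regulated reporter transcription units, dosed for 24 h. Reporter mRNA measured by RT-PCR, 6-FAM labelling, HpaI digestion and capillary electrophoresis; bidirectional fitting against DMSO baseline.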

Measured: AC50

CC1=CCC(O)(C(C)C)CC1 (stereo not given)
inactive: [1] | [2] | [3] | [4] | [5] | [6] | [7] | [8] | [9] | [10] | [11] | [12] | [13] | [14] | [15] | [16] | [17] | [18]

CC1(CO)CN(c2ccccc2)NC1=O (stereo not given)
active: [5] 9.8 µM
inactive: [1] | [2] | [3] | [4] | [6] | [7] | [8] | [9] | [10] | [11] | [12] | [13] | [15] | [19] | [16] | [17] | [18]

CC(C=O)Cc1ccc(C(C)C)cc1 (stereo not given)
inactive: [1] | [2] | [3] | [4] | [5] | [6] | [7] | [8] | [9] | [10] | [11] | [12] | [13] | [15] | [19] | [16] | [17] | [18]

c1cc(C(c2ccc(OCC3CO3)cc2)c2ccc(OCC3CO3)cc2)ccc1OCC1CO1 (stereo not given)
active: [1] 25.2 µM | [3] 26.3 µM | [4] 53.2 µM | [6] 19.8 µM | [7] 8.7 µM | [10] 100 µM | [12] 8.73 µM | [13] 175 µM | [19] 185 µM | [16] 167 µM | [17] 180 µM
inactive: [2] | [5] | [8] | [9] | [11] | [14] | [15] | [18]

O=C(O)CCCCCCCCCCC(=O)O
inactive: [1] | [2] | [3] | [4] | [5] | [6] | [7] | [8] | [9] | [10] | [11] | [12] | [13] | [14] | [15] | [16] | [17] | [18]

COC(=O)Cc1cccc2ccccc12
inactive: [1] | [2] | [3] | [4] | [5] | [6] | [7] | [8] | [9] | [10] | [11] | [12] | [13] | [14] | [15] | [19] | [16] | [17] | [18]

C=COCCOCCOCCOC=C
inactive: [1] | [2] | [3] | [4] | [5] | [6] | [7] | [8] | [9] | [10] | [11] | [12] | [13] | [15] | [19] | [16] | [17] | [18]

CCCCCCCCCCCCN(CCCCCCCCCCCC)CCCCCCCCCCCC
inactive: [1] | [2] | [3] | [4] | [5] | [6] | [7] | [8] | [9] | [10] | [11] | [12] | [13] | [15] | [19] | [16] | [17] | [18]

CC(=O)C(C)=O
active: [3] 40.6 µM
inactive: [1] | [2] | [4] | [5] | [6] | [7] | [8] | [9] | [10] | [11] | [12] | [13] | [15] | [19] | [16] | [17] | [18]

O=C(O)CN(CCN(CC(=O)O)CC(=O)O)CCN(CC(=O)O)CC(=O)O
inactive: [1] | [2] | [3] | [4] | [5] | [6] | [7] | [8] | [9] | [10] | [11] | [12] | [13] | [15] | [19] | [16] | [17] | [18]

CC(=O)[C@H]1CC[C@H]2[C@@H]3CC=C4C[C@@H](O)CC[C@]4(C)[C@H]3CC[C@]12C
inactive: [1] | [2] | [3] | [4] | [5] | [6] | [7] | [8] | [9] | [10] | [11] | [12] | [13] | [15] | [19] | [16] | [17] | [18]
active: [14] 2.32 µM

CCCCc1ccc(N)cc1
inactive: [1] | [2] | [3] | [4] | [5] | [6] | [7] | [8] | [9] | [10] | [11] | [12] | [13] | [15] | [19] | [16] | [17] | [18]
active: [14] 29.6 µM

CC(=O)OCCC(C)CC(C)(C)C (stereo not given)
inactive: [1] | [2] | [3] | [4] | [5] | [6] | [7] | [8] | [9] | [10] | [11] | [12] | [13] | [14] | [19] | [16] | [17] | [18]

CC1=CCC2C(C1)C2(C)C (stereo not given)
inactive: [1] | [2] | [3] | [4] | [5] | [6] | [7] | [8] | [9] | [10] | [11] | [12] | [13] | [15] | [16] | [17] | [18]
active: [14] 82 µM

O=C1OC2(c3cc(Br)c(O)c(Br)c3Oc3c2cc(Br)c(O)c3Br)c2c(Cl)c(Cl)c(Cl)c(Cl)c21
active: [5] 15.1 µM | [12] 35 µM | [14] 18.2 µM
inactive: [1] | [2] | [3] | [4] | [6] | [7] | [8] | [9] | [10] | [11] | [13] | [15] | [19] | [16] | [17] | [18]
